Assay outcomes: PubChem, National Center for Advancing Translational Sciences (NCATS)
TRb-SRC2 inh = TRbeta-SRC2 interaction inhibition | P10828 | TRbeta-SRC2 peptide binding, fluorescence polarization; receptor liganded with 1 µM T3 | Potency, µM (titrated, usually from 106 µM), usual class: inhibitors | 0.065% of 280,000 active; note: nearly all actives have a fitted effect of over 50% in size
Target sequence (P10828 whole entry, looked up): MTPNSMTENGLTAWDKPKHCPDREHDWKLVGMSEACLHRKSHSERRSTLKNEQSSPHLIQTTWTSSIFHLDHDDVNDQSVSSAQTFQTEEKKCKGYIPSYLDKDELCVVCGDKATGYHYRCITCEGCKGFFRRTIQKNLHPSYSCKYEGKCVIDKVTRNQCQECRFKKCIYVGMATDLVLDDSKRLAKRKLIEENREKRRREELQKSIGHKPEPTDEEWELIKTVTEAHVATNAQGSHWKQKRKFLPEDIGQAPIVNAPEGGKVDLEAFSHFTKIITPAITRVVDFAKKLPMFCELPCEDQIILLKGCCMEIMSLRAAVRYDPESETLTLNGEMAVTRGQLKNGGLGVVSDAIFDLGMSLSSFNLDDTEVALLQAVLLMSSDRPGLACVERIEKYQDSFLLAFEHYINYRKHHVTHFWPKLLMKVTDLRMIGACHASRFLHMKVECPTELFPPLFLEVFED
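Compounds were added to 0.6 uM TRb ligand-binding domain and 20 nM Texas Red-labeled SRC2 peptide in Tris buffer containing 1 uM T3, incubated 5 hr at ambient temperature, then read by fluorescence polarization.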
Tau fibril ThT = tau fibrillization inhibition (ThT binding). Potency, µM (series often up to 57.4 µM), hits mostly inhibitors. P10636. 2.1% of 270,000 active. recombinant tau K18 P301L, heparin-induced fibrillization, ThT fluorescence; note: nearly all actives have a fitted effect of over 55% in size
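Fibril formation assay: tau K18 P301L at 15 uM with trace Alexa 594 label, heparin inducer 20 uM, pH 7 sodium acetate buffer, 37 C for 6 hr; endpoint ThT signal.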
TexasRed fluor = Texas Red fluorescence interference in TRb-SRC2 counter-screen; Potency, µM (doses to about 106 µM); 0.29% of 280,000 active; AID 1479; TRb/SRC2 Texas Red total fluorescence interference; active = well fitted curve in either direction with a large enough effect; inconclusive = small, poorly fitted or top-dose-only effect
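Flags fluorescent or light-absorbing compounds by total fluorescence, S + 2P, at 555 nm excitation and 632 nm emission. Mixture: 20 nM Texas Red SRC2 peptide, 0.6 uM human TRb LBD, 1 uM T3, 5% DMSO; compound exposure 5 h at ambient temperature.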
Tau FP inhib = inhibitors of human tau fibril formation | 0.39% of 280,000 active | K18 P301L tau heparin fibrillization, Alexa594 FP, 6 h | P10636 | Potency, µM (highest dose often 57.7 µM), hits mostly inhibitors | AID 1468; note: nearly all actives have a fitted effect of over 55% in size
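Human K18 P301L fragment (15 uM unlabeled plus 0.24 uM Alexa 594-labeled) in 100 mM sodium acetate pH 7 with compound, aggregation induced by 20 uM heparin for 6 hr at 37 C. ThT (30 uM) added for 1 hr, then Alexa 594 FP read.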
Tau fluor cs = counter-screen for tau fibril formation inhibitors; AID 1463; tau K18 P301L Alexa594 fluorescence, heparin fibrillization; 0.93% of 280,000 active; Potency, µM (doses to about 57.7 µM); note: nearly all actives have a fitted effect of over 55% in size
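Human tau K18 P301L (15 uM unlabeled, 0.24 uM Alexa 594-labeled) in 100 mM sodium acetate pH 7 with 20 uM heparin, 6 hr at 37 C. ThT 30 uM added, 1 hr ambient; Alexa 594 FP and total fluorescence read at 555/632 nm.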
Large screens that a line does not name were inactive; [ ] = remark or other dose. Hits are enriched below; roughly 3% of the tested compounds scored in any of these assays. Unless noted, calls come from the whole dose curve; as a rule, active = well fitted curve in the direction sought with a large enough effect; inconclusive = small, poorly fitted or top-dose-only effect, or another doubt; inactive = no such curve, though single readings can be large; an effect the other way counts as inactive or inconclusive.

Cc1ccccc1OCCSc1nc2ccc(NC(=O)c3ccccc3)cc2s1	Tau FP inhib 11µM, Tau fluor cs inconclusive
CC1(C)CC(=O)C(CC2C(=O)CC(C)(C)CC2=O)C(=O)C1	Tau fibril ThT 10µM, Tau FP inhib inconclusive, Tau fluor cs inconclusive
CCCCOC(=O)/C(C#N)=C\c1ccc(-c2ccc(Cl)cc2)o1	none
CCCCCCN(C(=O)CCCCCN1C(=O)NC(c2ccccc2-c2ccccc2)C(C(=O)OCc2ccccc2)=C1C)C(C(=O)NCCCC)c1ccc(OCC(=O)OC)c(C(=O)OC)c1 (stereo unspecified)	Tau fibril ThT inconclusive
COC(=O)c1ccc(C(NC(=O)OCc2ccccc2)/C(=C/[C@@H](C)C(=O)NCCF)c2cccnc2)cc1 (stereo partly specified)	none
COc1ccc(NCc2nnc3n2CCCCC3)c(OC)c1	none
COc1ccc(NC(=O)CSc2nc(-c3ccc(F)cc3)[nH]c2-c2ccc(C)cc2)cc1OC	Tau fibril ThT inconclusive, Tau fluor cs 3.55µM[quencher]
O/C(=C\c1ccc2ccccc2n1)c1ccc(O)cc1O	Tau fibril ThT 1.8µM, Tau fluor cs inconclusive
O=c1cc(-c2cccc(F)c2)[nH]c2cc(Cl)ccc12	none
N#C/C(=C\c1ccc(-c2cccc(Cl)c2)o1)C(=O)Nc1cccc(C(F)(F)F)c1	TRb-SRC2 inh inconclusive, TexasRed fluor 0.089µM[quencher]
Fc1ccccc1-c1ccc(/C=N/Nc2nc3ccccc3[nH]2)o1	Tau fibril ThT 6.3µM, Tau fluor cs 14µM[quencher]
O=C(CSc1nnnn1C1CCCCC1)N1CCN(C(=O)c2ccco2)CC1	Tau fibril ThT 3.5µM
COc1cc(-c2nc(-c3ccccc3)c(-c3ccc(Br)cc3)[nH]2)cc(OC)c1O	Tau fibril ThT inconclusive, Tau fluor cs 11µM[quencher]
CCOC(=O)C1=C(c2ccccc2)N=c2s/c(=C\c3cccc(O)c3)c(=O)n2C1c1cccs1 (stereo unspecified)	Tau fibril ThT inconclusive, Tau FP inhib 13µM, Tau fluor cs inconclusive
CCOc1ccc(C(=O)c2cn(CC(=O)Nc3cc(OC)cc(OC)c3)c3ccc(F)cc3c2=O)cc1	none
COc1ccc(-c2nc(SCC(=O)NC3CCCC3)c(-c3ccc(F)cc3)[nH]2)cc1OC	Tau fibril ThT inconclusive, Tau FP inhib inconclusive, Tau fluor cs 13µM[quencher]
CCN1CCN(c2cc(C)c3cc(NC(=O)c4cc(OC)c(OC)c(OC)c4)ccc3n2)CC1	Tau fibril ThT inconclusive, Tau fluor cs inconclusive
N#CC1=C2SCN(C3CCCCC3)CN2C(=O)CC1c1c(F)cccc1Cl (stereo unspecified)	Tau fibril ThT 32µM, Tau FP inhib inconclusive
CCOc1cc(/C=N/NC(=O)c2cccs2)cc([N+](=O)[O-])c1O	Tau fibril ThT 10µM, Tau fluor cs inconclusive
CCN(CC)c1ccc(/C=N/Nc2nc3ccccc3[nH]2)c(O)c1	Tau fibril ThT 14µM, Tau fluor cs 18µM[quencher]
CCOc1ccc(N=C2NN=C(c3cc(C)n(CC4CCCO4)c3C)CS2)cc1 (stereo unspecified)	Tau fibril ThT inconclusive
CNc1sc(C(=O)c2ccc(F)cc2)c(N)c1-c1nc2ccccc2s1	Tau fibril ThT 15.8µM, Tau fluor cs inconclusive
CCOC(=O)c1c(C)[nH]c(C2=NNC(=Nc3ccccc3)SC2)c1C	Tau fibril ThT 4µM, Tau FP inhib inconclusive, Tau fluor cs 7.9µM[quencher]
COc1cccc(-n2c(=O)c3sc4ccccc4c3n(CC(=O)Nc3cccc(Cl)c3)c2=O)c1	Tau FP inhib 22µM, Tau fluor cs inconclusive
Cc1cccc(-n2c(C)cc(C=C3C(=O)c4ccccc4C3=O)c2C)c1	Tau fibril ThT inconclusive
CCn1c(=O)sc2cc(NC(=O)c3cccc(OC)c3)ccc21	Tau fibril ThT inconclusive
Cc1cc(Nc2cccc(Cl)c2)nc2ccc(NC(=O)COc3ccc(Cl)cc3)cc12	Tau fibril ThT inconclusive, Tau fluor cs 7.9µM[quencher]
COc1ccc(-n2c(C)cc(/C=C3\SC(=S)NC3=O)c2C)cc1	Tau fibril ThT inconclusive
O=C1/C(=C/c2ccncc2)CCC/C1=C\c1ccncc1	Tau fibril ThT 5µM, Tau FP inhib 5µM
COC(=O)CCC(=O)OC1(C)C(=O)C=C2C=C(CCCNC(=O)OC(C)(C)C)OC=C2C1=O (stereo unspecified)	none
CCN(CC)c1cccc(OC2=NS(=O)(=O)c3ccccc32)c1	TRb-SRC2 inh 39.8µM, TexasRed fluor 44.7µM[fluorescent]
COc1ccc(-c2[nH]c(-c3ccc(SC)cc3)nc2SCC(=O)Nc2nccs2)cc1	Tau fibril ThT inconclusive, Tau fluor cs 7.1µM[quencher]
O=C(Cn1c(=O)n(Cc2ccc3c(c2)OCO3)c(=O)c2oc3ccccc3c21)Nc1ccccc1	Tau fibril ThT inconclusive, Tau FP inhib inconclusive
